SMILES strings stand for the structures. Inconclusive results are not listed. The source made the active and inactive calls. Rule for the calls: active = hit-call score of the fitted dose curve at least 0.9, where 1 is the maximum; inconclusive = response in the unintended direction; inactive = score below 0.9.

The term AC50 denotes the midpoint of the concentration-response curve, whichever way the signal moves.

Chain of guinea pig Opioid, Kappa 1 Receptor (OpiateK), OPRK1 (gene 100135587) (P41144 whole entry, looked up): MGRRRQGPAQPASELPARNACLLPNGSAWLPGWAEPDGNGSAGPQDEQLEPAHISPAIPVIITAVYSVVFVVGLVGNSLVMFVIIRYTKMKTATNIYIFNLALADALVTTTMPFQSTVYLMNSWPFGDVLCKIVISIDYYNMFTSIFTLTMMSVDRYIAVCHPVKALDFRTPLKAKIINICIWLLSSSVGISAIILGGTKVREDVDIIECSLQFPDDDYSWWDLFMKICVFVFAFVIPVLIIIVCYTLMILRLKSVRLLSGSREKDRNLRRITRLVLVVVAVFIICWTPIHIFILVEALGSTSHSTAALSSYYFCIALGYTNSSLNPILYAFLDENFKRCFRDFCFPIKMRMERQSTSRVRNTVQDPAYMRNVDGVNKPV

The target in the test is guinea pig Opioid, Kappa 1 Receptor (OpiateK), OPRK1 (gene 100135587) (UniProt P41144). Put plainly: NVS_GPCR_gOpiateK: NovaScreen (NVS) G Protein-Coupled Receptor Assay for guinea pig Opioid, Kappa 1 Receptor (OpiateK) (AID 2283252).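 Note: active means reduced radioligand binding relative to DMSO.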 The protocol:
NVS_GPCR_gOpiateK is a biochemical, single-readout assay that uses extracted gene-proteins from Guinea pig cerebellar membranes in a tissue-based cell-free assay. Measurements were taken 2 hours after chemical dosing in a 48-well plate.NVS_GPCR_gOpiateK is one of one assay component(s) measured or calculated from the NVS_GPCR_gOpiateK assay. It is designed to make measurements of radioligand binding, a form of binding reporter, as detected with scintillation counting signals by Filter-based radiodetection technology.Data from the assay component NVS_GPCR_gOpiateK was analyzed into 1 assay endpoint. This assay endpoint, NVS_GPCR_gOpiateK, was analyzed in the positive analysis fitting direction relative to DMSO as the negative control and baseline of activity. Using a type of binding reporter, loss-of-signal activity can be used to understand changes in the binding as they relate to the gene Oprk1. Furthermore, this assay endpoint can be referred to as a primary readout, because the performed assay has only produced 1 assay endpoint. To generalize the intended target to other relatable targets, this assay endpoint is annotated to the gpcr intended target family, where the subfamily is rhodopsin-like receptor.
Binding assays used specific radioligands (tritiated, iodinated) with non-radioactive competitive displacement ligands in agonist or antagonist protocols (as indicated) and various reference compounds and inhibitors to titrate specific binding to receptors and transporters. Most enzyme assays (CYPs, kinases, phosphatases, proteases, HDACs) used recombinant protein and specific substrates (fluorescence mostly, some colorimetric and radioactive) and inhibitors, followed by a biochemical separation of substrate and product. All assays for the biochemical HTS were initially run in duplicate at a single concentration (10 uM for CYP450 assays and 25 uM for all others). […] Each assay was run with positive and negative controls, and concurrent controls on every plate. The follow-up (secondary) screen tested active chemical-pairs in concentration series, as well as a few additional assays not tested in the primary screen, some selected negative inactives, and several cases re-run in the concentration series for confirmatory purposes.
In the case of `CCN(CC)CCOc1ccc(C(=C(Cl)c2ccccc2)c2ccccc2)cc1`, the molecule was called inactive.

On to `NC(=Nc1ccccc1)Nc1ccccc1`, for which the AC50 was 25 µM (active). Same read-out and setting: to `CN(C)CCCN1c2ccccc2Sc2ccc(Cl)cc21` belongs 10.1 µM (active); to `CCCCc1nc2cccnc2n1Cc1ccc(-c2ccccc2-c2nnn[nH]2)cc1`, 10 µM (active). On to `CCC(C)N(C)C(=O)c1cc2ccccc2c(-c2ccccc2Cl)n1` (stereo unspecified), for which the AC50 was 1.91 µM (active). With `CC(C)(O)c1ccc(CNC(=O)c2cccnc2Oc2ccc(F)cc2)cc1`, the outcome was inactive.

Turning to `CSc1ccc(Oc2ccc(S(N)(=O)=O)cc2CN(C)C)cc1C`, the AC50 is 13.5 µM (active). On the same count and under the same terms, then `O=C1OC(c2ccc(O)cc2)(c2ccc(O)cc2)c2ccccc21`, with 4.09 µM (active); and `O=C(N[C@@H](c1ccccc1)[C@@H]1CCCCN1)c1cccc(C(F)(F)F)c1Cl`, with 0.641 µM (active); and `COc1ccc(OC(F)(F)F)cc1CN[C@H]1CCCN[C@H]1c1ccccc1`, with 25 µM (active).

For the molecule `CN(C)C(=O)NC1(c2ccccc2)CCN(CCC[C@]2(c3ccc(Cl)c(Cl)c3)CCCN(C(=O)c3ccccc3)C2)CC1`, the AC50 is 3.56 µM (active).

In the case of `CCc1cc(C2=C(C(=O)O)N(c3ccccc3C(F)(F)F)S(=O)(=O)c3ccccc32)cc2c1OCO2`, the molecule was called inactive.

For the molecule `CN(C)C(=O)NC1(c2ccccc2)CCN(CC[C@@]2(c3ccc(F)c(F)c3)CN(C(=O)c3ccccc3)CCO2)CC1`, the AC50 is 3.94 µM (active). On the same count and under the same terms, to `O=Cc1ccccc1C=O` belongs 9.81 µM (active); to `O=C(O)c1[nH]n(-c2ccc(S(=O)(=O)O)cc2)c(=O)c1N=Nc1ccc(S(=O)(=O)O)cc1`, 43.3 µM (active). With `O=C1CCCCC1`, the molecule was called inactive.

(Values after PubChem BioAssay (EPA / NIEHS).)
